Among the data in PubChem BioAssay (Tox21) are Potency and outcome values, retold here.

Assay [1] can be described thus: qHTS assay to identify small molecule agonists of the peroxisome proliferator-activated receptor delta (PPARd) signaling pathway - cell viability counter screen (AID 743211). Note: nearly all actives have a fitted effect of over 55% in size. Note: potency is the fitted concentration of half-maximal effect. In a few lines: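 HEK293H PPARd-bla, 3000 cells/well; 5 h preincubation 37C/5% CO2; cpd in DMSO, 17 h 37C; B/G FRET substrate 2 h RT; CellTiter-Glo 30 min RT, luminescence.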
In general terms: Quantitative high-throughput screening tests each substance at several concentrations.

Assay [2] is described as follows: qHTS assay to identify small molecule antagonists of the peroxisome proliferator-activated receptor delta (PPARd) signaling pathway - cell viability counter screen (AID 743213). Note: nearly all actives have a fitted effect of over 50% in size. Note: potency is the fitted concentration of half-maximal effect. Summed up: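 CellTiter-Glo was added to PPARd-bla HEK293H wells following 17 h compound treatment in the presence of 300 nM L165041. Luminescence was recorded after 30 min at room temperature.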

Assay [3] in a line: qHTS assay to identify small molecule agonists of the farnesoid-X-receptor (FXR) signaling pathway - cell viability counter screen (AID 743218). Note: nearly all actives have a fitted effect of over 45% in size. Summed up:
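Same-well cytotoxicity check on FXR-UAS-bla HEK 293T cells: 5 h attachment, 16 h compound at 37 C, CellTiter-Glo luminescence read at room temperature after 30 min.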

Assay [4] in a line: qHTS assay to identify small molecule antagonists of the farnesoid-X-receptor (FXR) signaling pathway - cell viability counter screen (AID 743221; active = well fitted cell-killing curve with a large enough effect in the repeat runs, not every such curve was filed as active; note: nearly all actives have a fitted effect of over 50% in size; note: potency is the fitted concentration of half-maximal effect). In a few lines:
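Luminescence from CellTiter-Glo measures cytotoxicity in GeneBLAzer FXR-UAS-bla HEK 293T cells. Cells were exposed to compounds with 50 uM chenodeoxycholic acid (final) for 16 h at 37 C, in wells also used for the reporter readout.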

In assay [5] the target is Vitamin D3 receptor (Homo sapiens) (UniProt P11473). Description: qHTS assay to identify small molecule agonists of the vitamin D receptor (VDR) signaling pathway (AID 743222; calls by dose curve). In a few lines: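 Using LiveBLAzer B/G FRET detection, agonism was scored in VDR-bla cells exposed overnight (16 h, 37C) to DMSO-dissolved compounds; substrate incubation was 2 h at room temperature.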
Vitamin D3 receptor (Homo sapiens), sequence (P11473 whole entry, looked up): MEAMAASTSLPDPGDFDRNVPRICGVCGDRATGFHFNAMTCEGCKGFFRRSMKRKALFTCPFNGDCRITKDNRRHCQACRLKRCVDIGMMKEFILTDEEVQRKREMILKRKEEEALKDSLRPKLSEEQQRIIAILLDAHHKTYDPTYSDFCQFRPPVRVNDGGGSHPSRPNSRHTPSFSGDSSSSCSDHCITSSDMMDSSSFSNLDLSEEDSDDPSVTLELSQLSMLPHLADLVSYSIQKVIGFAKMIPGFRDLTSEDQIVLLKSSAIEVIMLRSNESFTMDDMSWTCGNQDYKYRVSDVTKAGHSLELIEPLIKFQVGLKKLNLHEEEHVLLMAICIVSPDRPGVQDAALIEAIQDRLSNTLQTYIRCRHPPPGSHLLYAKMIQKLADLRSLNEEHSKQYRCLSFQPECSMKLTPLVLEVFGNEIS

A short description of assay [6]: qHTS assay to identify small molecule agonists of the endoplasmic reticulum stress response signaling pathway (AID 1159516; active = well fitted activation curve with a large enough effect in the signal ratio in the repeat runs, not every such curve was filed as active; the % refers to the signal ratio). In a few lines:
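For this screen, HeLa cells stably carrying beta-lactamase under the ER stress response element received test compounds, positive controls or DMSO for 5 hr at 37 C; B/G FRET substrate was then added and dual-wavelength emission recorded.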

Assay [7] is described as follows: qHTS assay to identify small molecule antagonists of the retinoid-related orphan receptor gamma (ROR-gamma) signaling pathway - cell viability counter screen (AID 1159520). Note: nearly all actives have a fitted effect of over 50% in size. Summed up:
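Tet-on ROR gamma CHO cells were given compounds for 2 hr, then doxycycline hyclate at 1 uM final, and incubated 16 hr at 37 C. Viability was measured as ATP content by CellTiter-Glo luminescence.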

Assay [8] addresses Nuclear receptor ROR-gamma (Homo sapiens) (UniProt P51449). Briefly: qHTS assay to identify small molecule antagonists of the retinoid-related orphan receptor gamma (ROR-gamma) signaling pathway (AID 1159521; note: nearly all actives have a fitted effect of over 50% in size; note: potency is the fitted concentration of half-maximal effect). Summed up: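 CHO Tet-on RORγ, RORE-luc reporter. Cpd 2 h pre-incubation, then dox hyclate 1 uM final, 16 h, 37 C/5% CO2. ONE-Glo luminescence; decrease = antagonist.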
A short description of assay [9]: qHTS assay to identify small molecule agonists of the AP-1 signaling pathway - cell viability counter screen (AID 1159525; calls by dose curve; note: nearly all actives have a fitted effect of over 55% in size). In a few lines: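 Same-well cytotoxicity counter screen of the Tox21 10K library in ME-180 cells. The readout is ATP-dependent luminescence after 5 h compound treatment. Data are normalised to DMSO and tetra n-octyl ammonium bromide controls.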

Assay [10] is described as follows: qHTS assay to identify small molecule agonists of the AP-1 signaling pathway (AID 1159526; calls by dose curve).
Assay [11] has as its target Peroxisome proliferator-activated receptor delta (Homo sapiens) (UniProt Q03181). Briefly: qHTS assay to identify small molecule agonists of the peroxisome proliferator-activated receptor delta (PPARd) signaling pathway (AID 743212; calls by dose curve). Summed up:
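Read-out: beta-lactamase FRET fluorescence after 2 h room-temperature incubation with LiveBLAzer B/G substrate. Cells were HEK293H carrying a UAS-bla reporter for PPARd, treated at 37 C with DMSO-dissolved compounds.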

For assay [12] the target is unchanged. Description: qHTS assay to identify small molecule antagonists of the peroxisome proliferator-activated receptor delta (PPARd) signaling pathway (AID 743215; active = well fitted inhibition curve with a large enough effect in the signal ratio in the repeat runs, not every such curve was filed as active; the % refers to the signal ratio;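 note: cells stimulated with agonist L165041 at 300 nM final during compound exposure; series mostly up to about 62 µM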). In a few lines:
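Screen format: qHTS, antagonist mode. HEK293H PPARd-bla cells received compound and 300 nM L165041 (final), 17 h, 37 C. Beta-lactamase detected via FRET substrate fluorescence, 2 h, room temperature.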

For assay [13], the target named is Vitamin D3 receptor (Homo sapiens) (UniProt P11473). Description: qHTS assay to identify small molecule antagonists of the vitamin D receptor (VDR) signaling pathway (AID 743223; active = well fitted inhibition curve with a large enough effect in the signal ratio in the repeat runs, not every such curve was filed as active; the % refers to the signal ratio). Summed up:
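Antagonist mode uses 1alpha,25-dihydroxyvitamin D3 at 3 nM final as stimulus. VDR-bla cells receive compounds in DMSO, incubate 16 h at 37C, then a beta-lactamase FRET substrate for 2 h at room temperature before fluorescence measurement.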

Assay [14] is described as follows: qHTS assay to identify small molecule agonists of the vitamin D receptor (VDR) signaling pathway - cell viability counter screen (AID 743224). Note: nearly all actives have a fitted effect of over 50% in size. Note: potency is the fitted concentration of half-maximal effect. Summed up:
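Counter screen for cytotoxicity: VDR-bla cells at 2,000 cells/well, 16 h compound exposure, then CellTiter-Glo luminescence after the beta-lactamase measurement.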

Assay [15] in a line: qHTS assay to identify small molecule antagonists of the vitamin D receptor (VDR) signaling pathway - cell viability counter screen (AID 743225). Note: nearly all actives have a fitted effect of over 50% in size. Note: potency is the fitted concentration of half-maximal effect. In a few lines:
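Read-out: CellTiter-Glo luminescence measured 30 min after reagent addition at room temperature. Cells were VDR-bla HEK 293T exposed 16 h at 37C, 5% CO2, to compound with 3 nM final calcitriol agonist.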

For assay [16], the target named is Bile acid receptor (Homo sapiens) (UniProt Q96RI1). Description: qHTS assay to identify small molecule agonists of the farnesoid-X-receptor (FXR) signaling pathway (AID 743220; active = well fitted activation curve with a large enough effect in the signal ratio in the repeat runs, not every such curve was filed as active; the % refers to the signal ratio). In a few lines: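 FXR-UAS-bla HEK 293T cells carrying a UAS-driven beta-lactamase reporter were plated for 5 h at 37C/5% CO2, then exposed to DMSO-dissolved Tox21 10K compounds for 16 h at 37C. A LiveBLAzer B/G FRET substrate was loaded for 2 h at room temperature before fluorescence reading.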
Bile acid receptor (Homo sapiens), sequence (Q96RI1 whole entry, looked up): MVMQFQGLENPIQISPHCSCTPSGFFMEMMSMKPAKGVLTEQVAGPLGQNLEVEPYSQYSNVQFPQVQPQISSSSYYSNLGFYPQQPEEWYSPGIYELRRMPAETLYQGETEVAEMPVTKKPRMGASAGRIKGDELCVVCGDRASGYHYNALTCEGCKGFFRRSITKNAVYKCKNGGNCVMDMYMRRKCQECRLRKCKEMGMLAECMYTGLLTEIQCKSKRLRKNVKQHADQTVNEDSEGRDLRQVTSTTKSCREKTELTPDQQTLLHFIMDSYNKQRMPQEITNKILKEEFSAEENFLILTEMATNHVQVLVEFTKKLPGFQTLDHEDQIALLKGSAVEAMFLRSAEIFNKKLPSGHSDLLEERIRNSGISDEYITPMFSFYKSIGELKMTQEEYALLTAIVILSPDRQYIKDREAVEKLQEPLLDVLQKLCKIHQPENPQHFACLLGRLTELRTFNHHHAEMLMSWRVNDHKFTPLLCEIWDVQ

A short description of assay [17]: qHTS assay to identify small molecule agonists of the endoplasmic reticulum stress response signaling pathway - cell viability counter screen (AID 1159517; calls by dose curve). In a few lines: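 Steps: seed 1,500 ESRE-bla HeLa cells per well; incubate overnight at 37 C, 5% CO2; add compounds in DMSO for 5 hr; run FRET substrate 2 hr RT; add CellTiter-Glo, wait 30 min, read luminescence.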

Assay [18] concerns the target Bile acid receptor (Homo sapiens) (UniProt Q96RI1). Description: qHTS assay to identify small molecule antagonists of the farnesoid-X-receptor (FXR) signaling pathway (AID 743217; active = well fitted inhibition curve with a large enough effect in the signal ratio in the repeat runs, not every such curve was filed as active; the % refers to the signal ratio). In a few lines: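 Quantitative HTS, beta-lactamase reporter format: FXR-UAS-bla HEK 293T cells co-treated 16 h at 37 °C with compounds and 50 uM final chenodeoxycholic acid, then read by B/G FRET fluorescence.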

Assay [19] has as its target Retinoic acid receptor RXR-alpha (Homo sapiens) (UniProt P19793). Description: qHTS assay to identify small molecule agonists of the RXR signaling pathway (AID 1159527; calls by dose curve; note: nearly all actives have a fitted effect of over 35% in size). Summed up: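 Read-out: beta-lactamase FRET ratio (405 nm excitation, 460 and 530 nm emission) after 2 hr substrate loading at room temperature. Cells were RXR-alpha-UAS-bla HEK 293T treated with compounds for 16 hr in 2% charcoal-stripped FBS medium.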

Results filed as inconclusive are left out. Calls of active or inactive are those of the source. Unless noted, calls come from the whole dose curve; as a rule, active = well fitted curve in the direction sought with a large enough effect in the repeat runs; inconclusive = weak or mixed curves; inactive = no such curve, though single readings can be large; an effect the other way counts as inactive or inconclusive.

Peroxisome proliferator-activated receptor delta (Homo sapiens), sequence (Q03181 whole entry, looked up): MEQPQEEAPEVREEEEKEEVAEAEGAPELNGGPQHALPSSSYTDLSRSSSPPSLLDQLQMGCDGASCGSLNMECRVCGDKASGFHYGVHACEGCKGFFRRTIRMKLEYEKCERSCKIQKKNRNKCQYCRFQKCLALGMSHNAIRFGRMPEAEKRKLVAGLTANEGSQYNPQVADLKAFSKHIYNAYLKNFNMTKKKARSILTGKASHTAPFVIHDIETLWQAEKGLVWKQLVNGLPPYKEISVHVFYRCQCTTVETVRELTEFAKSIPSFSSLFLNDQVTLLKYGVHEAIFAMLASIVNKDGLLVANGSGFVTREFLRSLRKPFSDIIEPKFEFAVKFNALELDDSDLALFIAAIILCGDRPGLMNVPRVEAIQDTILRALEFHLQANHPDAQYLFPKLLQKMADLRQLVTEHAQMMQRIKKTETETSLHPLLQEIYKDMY
Retinoic acid receptor RXR-alpha (Homo sapiens), sequence (P19793 whole entry, looked up): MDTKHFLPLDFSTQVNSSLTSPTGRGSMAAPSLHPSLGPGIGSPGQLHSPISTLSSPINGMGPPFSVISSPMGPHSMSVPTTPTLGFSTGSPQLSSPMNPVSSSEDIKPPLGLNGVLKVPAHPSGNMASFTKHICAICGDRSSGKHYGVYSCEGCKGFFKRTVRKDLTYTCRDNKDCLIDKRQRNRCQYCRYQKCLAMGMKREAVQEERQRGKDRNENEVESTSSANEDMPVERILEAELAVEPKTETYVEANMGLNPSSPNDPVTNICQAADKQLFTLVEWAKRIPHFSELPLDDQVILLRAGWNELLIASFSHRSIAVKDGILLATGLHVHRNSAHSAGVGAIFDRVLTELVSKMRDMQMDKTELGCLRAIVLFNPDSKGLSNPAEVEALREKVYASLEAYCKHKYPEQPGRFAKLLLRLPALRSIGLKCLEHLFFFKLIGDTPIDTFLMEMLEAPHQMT

As for `CCOCCOC(C)=O`, the Potency entry in assay [1], in [2], in assay [3], in assay [4], in assay [5] and in assay [6] was “inactive” throughout. In addition, the Potency result in assay [7], in [8], in [9] and in assay [10] was “inactive” in each case.

Turning to `O=C1NCN(c2ccccc2)C12CCN(CC1COc3ccccc3O1)CC2` (stereo not drawn), the Potency result in assay [11], in assay [12], in assay [4], in assay [5], in [13] and in assay [14] was “inactive” each time. Besides, the Potency result in [15], in assay [6], in [7], in assay [8], in assay [9] and in [10] was “inactive” each time.

Consider `CN(C)[C@@H]1C(=O)C(C(N)=O)=C(O)[C@@]2(O)C(=O)C3=C(O)c4c(O)ccc(Cl)c4[C@@](C)(O)[C@H]3C[C@@H]12`, for which the Potency result in assay [1], in assay [2], in [3], in assay [4], in assay [14] and in assay [15] was “inactive” in each case. The Potency entry in [17], in [7] and in assay [9] was “inactive” in each case. The result in assay [16] was inactive. The Potency in [8] is 49.6 µM (active).

Turning to `C[C@]12Cc3nonc3C[C@@H]1CC[C@@H]1[C@@H]2CC[C@@]2(C)[C@H]1CC[C@]2(C)O`, the Potency entry in assay [11], in assay [2], in assay [12], in assay [18], in [3] and in assay [4] was “inactive” each time. For the same molecule, the Potency entry in [5], in [13], in assay [14], in assay [15] and in assay [6] was “inactive” each time. The outcome in [16] was inactive. In assay [8], the Potency was 7.5 µM (active).

As to `ClC1=C(Cl)[C@]2(Cl)[C@H]3[C@H]([C@H]4C=C[C@H]3C4)[C@@]1(Cl)C2(Cl)Cl`, the Potency entry in assay [1], in [11], in assay [2], in assay [3], in [4] and in assay [14] was “inactive” throughout. The Potency result in [15], in assay [6], in assay [9] and in [10] was “inactive” each time.

As for `S=C(SSC(=S)N1CCCCC1)N1CCCCC1`, the Potency in [1] was 0.188 µM (active); in assay [2] it was 0.168 µM (active); in assay [4], 0.211 µM (active); in [14] it was 0.168 µM (active); in [8], 0.15 µM (active). Besides, the Potency entry in assay [6] and in [17] was “inactive” throughout.

For `CC1(C)CC/C(=C/c2ccc(Cl)cc2)C1(O)Cn1cncn1` (stereo not drawn), the Potency entry in [4], in assay [13], in [6], in [7] and in assay [9] was “inactive” each time. For the same molecule, the Potency in assay [14] was 54.6 µM (active); in assay [8], 24.2 µM (active).

Take `c1ccc(OCC2CO2)cc1` (stereo not drawn): the Potency result in assay [3], in assay [4], in [13], in [15], in [6] and in assay [17] was “inactive” throughout. Further, the Potency result in assay [8], in [9] and in assay [10] was “inactive” each time.

Take `O=C(CBr)c1ccc(O)cc1`: the Potency entry in [1], in assay [2], in [18], in [3], in [4] and in [5] was “inactive” throughout. Besides, the Potency result in [15], in assay [6], in assay [17] and in assay [9] was “inactive” each time. Moreover, in [8], the Potency was 48.6 µM (active).

Consider `Clc1ccc(C(Cl)(Cl)Cl)c(Cl)c1`, for which the Potency result in assay [1], in [11], in [2], in assay [12], in [3] and in assay [4] was “inactive” each time. The Potency entry in [5], in assay [13], in assay [14], in [15], in [6] and in assay [7] was “inactive” in each case. The Potency entry in assay [8], in [9] and in assay [10] was “inactive” each time. For the same molecule, the outcome in assay [19] was inactive.

As to `Cc1cc(C(F)(C(F)(F)F)C(F)(F)F)ccc1NC(=O)c1cccc(I)c1C(=O)NC(C)(C)CS(C)(=O)=O`, the Potency result in [12], in assay [18], in assay [3], in [4], in assay [14] and in assay [15] was “inactive” each time. Besides, the Potency entry in assay [6], in assay [17] and in assay [9] was “inactive” each time. The outcome in assay [19] was inactive.

For `CCCCCCCCCBr`, the Potency result in assay [1], in assay [11], in assay [2], in [12], in [3] and in [4] was “inactive” each time. For the same molecule, the Potency result in [5], in assay [13], in assay [14], in assay [15], in [6] and in [17] was “inactive” in each case. For the same molecule, the Potency result in [8], in assay [9] and in assay [10] was “inactive” throughout.

Consider `C1CCC2CCCCC2C1` (stereo not drawn), for which the Potency entry in assay [1], in assay [11], in assay [2], in [12], in assay [18] and in assay [3] was “inactive” each time. The Potency entry in assay [4], in [5], in [13], in assay [14], in assay [15] and in assay [6] was “inactive” each time. Moreover, the Potency result in assay [17], in [8] and in [10] was “inactive” each time. Moreover, the molecule was called inactive in assay [16].

Turning to `CC(C)(C)c1ccc(CSc2cnn(C(C)(C)C)c(=O)c2Cl)cc1`, the Potency result in assay [4], in assay [5], in [6], in assay [17], in [9] and in assay [10] was “inactive” each time. Further, the Potency in assay [8] was 0.154 µM (active).

Take `CCOC(=O)C1(c2ccccc2)CCN(CCC(C#N)(c2ccccc2)c2ccccc2)CC1`: the Potency result in assay [2], in [3], in [4], in assay [14], in [15] and in assay [17] was “inactive” each time. Further, the Potency entry in assay [7], in [9] and in assay [10] was “inactive” in each case. The call in assay [16] was inactive. Further, the Potency in assay [8] was 18.8 µM (active).

Take `CC(C)(C)C(O)/C(=C\c1ccc(Cl)cc1Cl)n1cncn1` (stereo not drawn): the Potency was 66.5 µM (active) in [1], 59.3 µM (active) in [14], 52.8 µM (active) in [15] and 41.6 µM (active) in assay [8]. The Potency entry in assay [11], in assay [6] and in assay [17] was “inactive” in each case. For the same molecule, in assay [16], the molecule was called inactive.
